Bioassay records: PubChem BioAssay, The Scripps Research Institute Molecular Screening Center
PAFAH1B3 FP inh – blocks human PAF acetylhydrolase 1B catalytic subunit 3. inhibition, % at 3.39 µM. Q15102. recombinant PAFAH1B3, FP-rhodamine probe, fluorescence polarization. 340,000 compounds, 0.28% hits;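 active = inhibition above the screen-wide average of all tested compounds plus 3 SD, cut at about 25% in these data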;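 also: 0% = enzyme with DMSO only and 100% = wells lacking PAFAH1B3 protein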
Target sequence (Q15102 whole entry, looked up): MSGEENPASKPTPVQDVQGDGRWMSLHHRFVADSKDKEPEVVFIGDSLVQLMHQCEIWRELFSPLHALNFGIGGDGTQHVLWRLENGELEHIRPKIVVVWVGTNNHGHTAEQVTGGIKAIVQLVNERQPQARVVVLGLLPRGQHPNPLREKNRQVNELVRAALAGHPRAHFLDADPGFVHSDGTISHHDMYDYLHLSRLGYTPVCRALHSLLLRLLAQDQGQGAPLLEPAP
PAFAH2 inh – PAFAH2 (human) inhibition; AID 492956; recombinant PAFAH2, FP-rhodamine activity probe, fluorescence polarization; Q99487; inhibition, % at 3.39 µM; 340,000 compounds, 0.99% hits;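 active = inhibition above the mean over all tested compounds plus 3 SD, cut at about 30% in these data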;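 also: inhibitors block probe labeling of enzyme so polarization drops; 0% = enzyme with DMSO and 100% = wells lacking PAFAH2 protein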
CTSL1 counter – blocks F. hepatica cathepsin L1 in PFM18AAP counter-screen | AID 1906 | 300,000 compounds, 0.49% hits | recombinant F. hepatica cathepsin L1, Z-Leu-Arg-MCA fluorescence | inhibition, % at 5.96 µM;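 active = inhibition above the mean of all tested compounds plus 3 SD, set per screening campaign, cut at about 17% in these data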;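 also: 0% = plate median of test compound wells and 100% = 1 µM Z-Phe-Ala-diazomethylketone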
PP5 primary – inhibitors of human protein phosphatase 5 (PP5); P53041; purified PP5c, OMFP substrate fluorescence; inhibition, % at 6.7 µM; 320,000 compounds, 0.18% hits; AID 1987;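 active = inhibition above the campaign's mean inhibition across all tested compounds plus 3 SD, cut at about 9.5% in these data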;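 also: 0% = DMSO only and 100% = 100 µM cantharidin control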
Target sequence (P53041 whole entry, looked up): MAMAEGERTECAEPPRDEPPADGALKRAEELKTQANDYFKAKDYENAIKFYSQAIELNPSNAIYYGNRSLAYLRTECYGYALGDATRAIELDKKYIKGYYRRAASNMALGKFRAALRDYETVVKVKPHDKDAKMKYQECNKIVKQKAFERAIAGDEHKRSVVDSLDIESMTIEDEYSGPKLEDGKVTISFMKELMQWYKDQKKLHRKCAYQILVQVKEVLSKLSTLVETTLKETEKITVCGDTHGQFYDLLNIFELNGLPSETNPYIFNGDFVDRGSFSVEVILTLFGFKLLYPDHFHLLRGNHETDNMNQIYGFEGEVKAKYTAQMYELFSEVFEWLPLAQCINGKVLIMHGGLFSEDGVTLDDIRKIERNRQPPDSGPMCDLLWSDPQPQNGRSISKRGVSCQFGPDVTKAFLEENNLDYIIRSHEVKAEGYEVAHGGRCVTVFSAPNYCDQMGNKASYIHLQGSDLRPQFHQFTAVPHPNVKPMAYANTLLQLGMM
PAFAH1B2 FP inh – inhibitors of human PAFAH1B2; P68402; recombinant PAFAH1B2, FP-rhodamine activity probe, fluorescence polarization; inhibition, % at 3.39 µM; 340,000 compounds, 1.2% hits; AID 492953;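 active = inhibition above the mean of all tested compounds plus 3 SD, cut at about 24% in these data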;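 also: 0% = enzyme with DMSO and 100% = wells lacking PAFAH1B2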
pPAFAH inh – pPAFAH (human) enzyme inhibition | inhibition, % at 3.39 µM | recombinant pPAFAH, FP-rhodamine probe fluorescence polarization | AID 463082 | 330,000 compounds, 1.5% hits;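 active = inhibition above the mean inhibition across the screen plus 3 SD, cut at about 25% in these data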;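 also: inhibitors block binding of the rhodamine activity-based probe so polarization drops; 0% = enzyme with DMSO and 100% = wells lacking pPAFAH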
PAFAH2 FP conf – PAFAH2 (human) inhibition, confirmed | shares compounds with PAFAH2 inh | recombinant PAFAH2, FP-rhodamine activity probe, fluorescence polarization | 2,300 compounds, 65% hits | AID 493030 | inhibition, % at 3.39 µM;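 active = mean inhibition over three repeats above a set limit taken from the earlier primary screen, cut at about 30% in these data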;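 also: inhibitor blocks binding of rhodamine activity probe so polarization falls; 0% = enzyme with DMSO and 100% = wells lacking PAFAH2 protein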
* marks the source's active call; other numbers are inactive results. Only some compounds are listed: those with a hit (about 3% of all), similar ones and a draw of the others.

For Cc1nc(NC(=O)COC(=O)c2cccs2)c(Cl)cc1Cl the results were PAFAH1B3 FP inh 2.0, PAFAH2 inh 42.8*, PAFAH1B2 FP inh 2.0 and PAFAH2 FP conf 29.0.
For CC(=O)c1c(C)[nH]c(C(=O)OCC(=O)Nc2cccc(S(=O)(=O)N3CCCC3)c2)c1C the results were PAFAH1B3 FP inh -5.0, PAFAH2 inh 36.6*, CTSL1 counter 0.7, PP5 primary 1.0, PAFAH1B2 FP inh -6.4, pPAFAH inh -9.3 and PAFAH2 FP conf 15.1.
For O=C(COC(=O)C1CC1)NC(=O)c1ccccc1 the results were PAFAH1B3 FP inh 2.3, PAFAH2 inh 32.2*, PP5 primary -0.9, PAFAH1B2 FP inh 11.0, pPAFAH inh -0.3 and PAFAH2 FP conf 13.1.
Screening O=C(N/N=C/c1ccc(OCc2ccccc2)cc1)c1ccncc1 returned PAFAH1B3 FP inh 5.4, PAFAH2 inh 1.5, CTSL1 counter 11.3, PP5 primary 2.0, PAFAH1B2 FP inh 5.9 and pPAFAH inh -8.7.
For O=S(=O)([N-]c1nc2ccccc2nc1-n1cc[n+](Cc2ccccc2)c1)c1ccccc1 the results were PAFAH1B3 FP inh 4.1, PAFAH2 inh 14.0, CTSL1 counter 1.7, PP5 primary -2.8, PAFAH1B2 FP inh 0.7 and pPAFAH inh 8.1.
Cc1ccccc1C(=O)N1CCC(C(=O)NN2C(=O)NC3(CCC(C)CC3)C2=O)CC1 (configuration not stated) was read as PAFAH1B3 FP inh 9.1, PAFAH2 inh 1.2, PP5 primary -1.7, PAFAH1B2 FP inh -1.0 and pPAFAH inh -1.4.
`N[C@@H](Cc1ccc(O)c(O)c1)C(=O)O` gave PAFAH1B3 FP inh 9.7, PAFAH2 inh -0.6 and PAFAH1B2 FP inh 0.8.
`S=c1[nH]nc(-c2ccc(Br)cc2)n1Cc1ccccc1` gave PAFAH1B3 FP inh 13.6, PAFAH2 inh 6.4, CTSL1 counter -5.5, PP5 primary -0.6, PAFAH1B2 FP inh 22.4 and pPAFAH inh -0.2.
`CC(C)CC1NC(=O)c2ccccc2-n2c1nc1ccc(Cl)cc1c2=O` (configuration not stated) gave pPAFAH inh 0.8.
For COc1ccc(OC)c(/C=C/C(=O)OCC(=O)Nc2ccc(Cl)c(S(=O)(=O)N(C)C)c2)c1 the results were PAFAH1B3 FP inh -1.0, PAFAH2 inh 45.5*, CTSL1 counter -9.1, PP5 primary -0.4, PAFAH1B2 FP inh 3.2, pPAFAH inh -2.2 and PAFAH2 FP conf 42.3*.
CC(C)=CC(=O)OCC(=O)Nc1ccc(SC(F)F)cc1 was read as PAFAH1B3 FP inh 1.2, PAFAH2 inh 78.3*, CTSL1 counter -4.2, PP5 primary -0.4, PAFAH1B2 FP inh 0.3, pPAFAH inh 21.3 and PAFAH2 FP conf 84.6*.
Screening CC(C)[C@H](NC(=O)c1ccccc1Cl)C(=O)OCC(=O)N1CCCCC1 returned PAFAH1B3 FP inh -4.5, PAFAH2 inh -4.7, PAFAH1B2 FP inh -3.2 and pPAFAH inh 3.0.
For O=C(COC(=O)C1CC1)Nc1ccc(N=Nc2ccccc2)cc1 the results were PAFAH1B3 FP inh 3.7, PAFAH2 inh 85.2*, CTSL1 counter -4.0, PP5 primary 3.9, PAFAH1B2 FP inh 2.7, pPAFAH inh 9.7 and PAFAH2 FP conf 78.2*.
For CCOc1ncccc1C(=O)OCC(=O)Nc1ccc2c(c1)OCO2 the results were PAFAH1B3 FP inh -0.8, PAFAH2 inh 31.7*, CTSL1 counter -9.1, PP5 primary 3.1, PAFAH1B2 FP inh 3.8, pPAFAH inh 21.7 and PAFAH2 FP conf 35.9*.
Screening Cc1nc(N2CCCCC2)sc1C(=O)c1cccc([N+](=O)[O-])c1 returned PAFAH1B3 FP inh 4.9, PAFAH2 inh 4.6, CTSL1 counter -2.8, PP5 primary 4.7, PAFAH1B2 FP inh 1.2 and pPAFAH inh 10.6.
For CCc1noc(C)c1C(=O)NC1CC(C)(C)Cc2c1cnn2-c1ccccc1 (configuration not stated) the results were PAFAH1B3 FP inh -0.7, PAFAH2 inh -1.3, CTSL1 counter 0.9, PP5 primary 4.2, PAFAH1B2 FP inh 6.0 and pPAFAH inh -1.1.
`C=CCNC(=O)CSc1nnc(-c2cccs2)o1` gave PAFAH1B3 FP inh -5.3, PAFAH2 inh 4.2, CTSL1 counter -1.4, PP5 primary -1.0, PAFAH1B2 FP inh -0.8 and pPAFAH inh 2.8.
For COc1cc2c(cc1OC)-c1cc(NCc3ccccn3)nc(=O)n1CC2 the results were PAFAH1B3 FP inh 1.8, PAFAH2 inh 31.0*, CTSL1 counter -1.7, PP5 primary 6.8, PAFAH1B2 FP inh -4.2, pPAFAH inh 9.5 and PAFAH2 FP conf 15.8.
For COc1ccc(Cc2nnc(SC(C)C(=O)Nc3ccc(F)cc3Cl)o2)cc1 (configuration not stated) the results were PAFAH1B3 FP inh 7.0, PAFAH2 inh 7.8, CTSL1 counter 6.6, PP5 primary 0.2, PAFAH1B2 FP inh 4.8 and pPAFAH inh 5.8.
COc1ccccc1/C=C1\SC(=S)N(NS(=O)(=O)c2ccccc2)C1=O was read as PAFAH1B3 FP inh 11.4, PAFAH2 inh 1.7, CTSL1 counter 0.7, PP5 primary -0.6, PAFAH1B2 FP inh 2.6 and pPAFAH inh 2.9.
For COc1ccccc1/C=C/C(=O)OCC(=O)Nc1ccc2c(c1)OCCO2 the results were PAFAH1B3 FP inh 4.5, PAFAH2 inh 80.2*, PP5 primary 0.9, PAFAH1B2 FP inh -1.5, pPAFAH inh 16.1 and PAFAH2 FP conf 78.4*.
`O=C(NNc1nc(-c2ccccc2)c2cc(Br)ccc2n1)c1ccc(S(=O)(=O)N2CCCCC2)cc1` gave PAFAH1B3 FP inh 0.2, PAFAH2 inh -14.4, CTSL1 counter -0.8, PP5 primary 4.4, PAFAH1B2 FP inh -2.2 and pPAFAH inh 0.5.
`Cc1ccc(N=C2NC(=O)/C(=C/c3cccn3C)S2)cc1C` gave CTSL1 counter 4.2, PP5 primary 0.3 and pPAFAH inh 17.2.
`O=C(CCl)N(O)c1ccc(C=Cc2ccccc2)cc1` gave PAFAH1B3 FP inh 11.6, PAFAH2 inh -8.8 and PAFAH1B2 FP inh 1.7.
For O=C(COC(=O)c1ccc([N+](=O)[O-])o1)c1ccccc1 the results were PAFAH1B3 FP inh 7.4, PAFAH2 inh 4.2, CTSL1 counter -4.9, PP5 primary 3.0, PAFAH1B2 FP inh 4.1 and pPAFAH inh 6.4.
COc1ccc(C(=O)OCC(=O)c2ccc(F)cc2)cc1OC was read as PAFAH1B3 FP inh -0.5, PAFAH2 inh 60.3*, PAFAH1B2 FP inh 2.4, pPAFAH inh 2.2 and PAFAH2 FP conf 57.4*.
